Glyco luc inh: increase of ERlucT glycosylation luciferase signal, primary screen, N-linked glycosylation inhibitor project, D54 ERlucT cells, luminescence, set 2. D54 ERlucT glycosylation luciferase reporter, 24 h; percent of 100 nM tunicamycin response. reporter increase, % at 12.5 µM. actives 0.23% (n = 360,000);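 active means mean luciferase reporter signal, scaled so untreated is 0 and the glycosylation-blocking control 100, at or above a set limit in every replicate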;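 further: luciferase carries N-glycosylation sites so blocking glycosylation raises the light; 0% = median of neutral control wells and 100% = median of 100 nM tunicamycin wells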
ATG4B inh: ATG4B protease inhibitors, primary screen, biochemical, fluorescence, uHTS; Cysteine protease ATG4B (Homo sapiens), Q9Y4P1; ATG4B cleavage of LC3-PLA2, NBD-HPC fluorescence, 1 h; AID 504462, 2011; actives 0.51% (n = 340,000); inhibition, % at 8.33 µM; in the data active means inhibition above about 40%
CaV13 ICDI inh: Disruptors of the CACNA1D IQ motif to Ca2+-dependent inactivation inhibitor domain association, primary screening, Förster resonance energy transfer in intact living …; HEK cells, CFP/YFP FRET ICDI-IQ, plate reader, 10 min; percent FRET-ratio fall versus neutral wells; inhibition, % at 12.3 µM; actives 0.098% (n = 340,000); AID 743397;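 active means mean replicate inhibition of at least 30% and at least 1% of replicates passing that level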;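 further: 0% = median of the neutral control wells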
Vif inh: HIV Vif self-association inhibitors, primary screen, imaging, HEK293T, single point; HEK293T cells, Vif self-association by quenched fluorescence, 24 h; inhibition, % at 7.49 µM; actives 0.35% (n = 340,000); in the data active means inhibition above about 50%, passing the limit was not always enough
DSG3 Ab inh: inhibitors of pemphigus antibody binding to DSG3, primary screen, biochemical, bead-based, flow cytometry, scFv-GFP. actives 0.48% (n = 310,000). Desmoglein-3 (Homo sapiens), P32926. DSG3-coupled beads, scFv-anti-DSG3-GFP binding; active compounds read low. binding (percent of control), % at 10 µM;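 active means binding more than 3 SD below its plate's average and above zero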;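 further: hits lower antibody fragment binding to DSG3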
Target sequence (P32926 whole entry, looked up, the tested form may be a part): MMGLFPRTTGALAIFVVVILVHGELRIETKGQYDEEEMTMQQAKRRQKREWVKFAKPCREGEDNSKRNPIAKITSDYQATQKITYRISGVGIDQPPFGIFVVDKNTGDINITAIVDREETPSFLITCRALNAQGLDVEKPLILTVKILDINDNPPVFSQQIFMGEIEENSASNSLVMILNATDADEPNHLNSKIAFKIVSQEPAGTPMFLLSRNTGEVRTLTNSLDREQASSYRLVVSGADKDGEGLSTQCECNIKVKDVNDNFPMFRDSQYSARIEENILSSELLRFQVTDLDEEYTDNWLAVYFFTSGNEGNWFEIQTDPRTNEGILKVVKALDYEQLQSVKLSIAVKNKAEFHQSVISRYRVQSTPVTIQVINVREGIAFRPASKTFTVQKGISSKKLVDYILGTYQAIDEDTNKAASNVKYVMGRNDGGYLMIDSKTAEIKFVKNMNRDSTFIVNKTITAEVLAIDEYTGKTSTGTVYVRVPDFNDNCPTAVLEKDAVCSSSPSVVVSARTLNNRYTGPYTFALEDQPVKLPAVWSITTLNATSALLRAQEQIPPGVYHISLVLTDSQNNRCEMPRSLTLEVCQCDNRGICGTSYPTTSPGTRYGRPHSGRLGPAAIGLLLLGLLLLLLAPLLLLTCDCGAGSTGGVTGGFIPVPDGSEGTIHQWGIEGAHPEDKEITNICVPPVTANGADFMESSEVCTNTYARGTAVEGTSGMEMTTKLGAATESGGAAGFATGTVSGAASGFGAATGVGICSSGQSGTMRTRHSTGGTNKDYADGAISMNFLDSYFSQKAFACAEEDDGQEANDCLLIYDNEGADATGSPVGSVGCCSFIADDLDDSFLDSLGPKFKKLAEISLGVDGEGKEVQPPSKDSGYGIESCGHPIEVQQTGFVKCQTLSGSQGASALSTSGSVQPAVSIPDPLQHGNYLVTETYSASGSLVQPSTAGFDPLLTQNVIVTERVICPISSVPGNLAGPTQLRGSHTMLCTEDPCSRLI
NSD2 HMT inh: NSD2 histone methyltransferase inhibitors, primary screen, biochemical, AlphaScreen, single concentration, set 2; Histone-lysine N-methyltransferase NSD2 (Homo sapiens), O96028; NSD2 peptide methylation, 120 min; inhibition, % at 12.5 µM; actives 0.54% (n = 310,000); in the data active means inhibition above about 50%
* = called active by the depositor; ? = inconclusive; / = not tested or not shown; + = active, no number. Only some compounds are listed: those with a hit (about 1.9% of all), similar ones and a draw of the others.

SMILES | Glyco luc inh | ATG4B inh | CaV13 ICDI inh | Vif inh | DSG3 Ab inh | NSD2 HMT inh
Cc1nn(C(C)(C)C)c(OC(=O)c2cccs2)c1S(=O)(=O)c1ccccc1 | 5.3 | 11.1 | -4.6 | 2.5 | 105.7 | 3.2
CC(C)(C)NC(=O)Cn1nnc(-c2ccccc2NC(=O)c2ccco2)n1 | 0.4 | -9.1 | -4.1 | 8.0 | 92.2 | 0.1
O=C1C2C3c4ccccc4C(c4ccccc43)C2C(=O)N1c1cccc2cccnc12 (stereo not drawn) | -1.2 | -11.0 | -4.3 | -0.6 | 104.0 | 1.2
O=C(NC(Cc1ccccc1)C(=O)O)OCc1ccccc1 (stereo not drawn) | 2.1 | 5.9 | -5.7 | 6.4 | 99.4 | -4.2
O=C(CNC(=O)N1CC(=O)Nc2ccccc21)NCCCc1ccccc1 | 27.3* | / | -4.6 | -0.2 | 102.8 | 5.6
Cc1ccc(S(=O)(=O)/C(C#N)=C/c2c(N3CC(C)OC(C)C3)nc3ccccn3c2=O)cc1 (stereo not drawn) | 2.0 | -2.5 | -7.3 | 67.3* | 93.8 | 3.1
Cc1ccc(C(=O)NC(=C(Cl)Cl)S(=O)(=O)c2ccc(C)cc2)cc1 | ? | 1.6 | -10.6 | -2.5 | 100.8 | -0.2
COc1ccccc1C=CC(=O)C=Cc1ccccc1OC | 18.3 | 1.4 | -3.2 | 38.9 | 92.9 | 0.7
Cc1cc(NS(=O)(=O)c2ccc(NC(=O)COc3c(C)cc(Br)cc3C)cc2)no1 | 32.7* | 0.7 | -2.0 | 7.0 | / | -4.2
C[C@H]1CN([C@@H](C)CO)C(=O)c2cc(-c3cccc(C(=O)N(C)C)c3)cnc2O[C@H]1CN(C)C(=O)Cc1ccccn1 | 0.6 | / | -7.1 | 1.1 | 97.9 | /
O=C(O)c1ccc(-c2nc(-c3cccc(C(F)(F)F)c3)cs2)cc1 | 4.6 | 0.3 | -0.2 | 59.1* | 84.2 | 0.8
NC(=O)CSc1nnc(Cc2csc(Nc3ccccc3)n2)n1Cc1ccccc1 | 0.9 | 1.9 | -9.0 | -3.6 | 105.6 | -4.2
Cc1cncc(N2CCN(c3ccccn3)CC2)n1 | -0.6 | / | -5.3 | / | / | 1.1
Cc1cc(-c2cccc([N+](=O)[O-])c2)nc2ccc3ccccc3c12 | 4.9 | 5.2 | -8.7 | 3.6 | -1.4* | -0.7
COc1cc(OC)cc(C(=O)NC(C(=O)Nc2ccc3nc(C)sc3c2)C(C)C)c1 (stereo not drawn) | 4.3 | -3.0 | -2.7 | 3.3 | 80.0 | 5.2
CCN(c1ccccc1)S(=O)(=O)c1ccc(C(=O)Nc2c(C)n(C)n(-c3ccccc3)c2=O)cc1 | 4.4 | -0.3 | -6.2 | -12.9 | 89.7 | 7.6
O=C1C(Cc2ccccc2)Nc2ncnc(N3CCc4ccccc4C3)c2N1Cc1ccccc1 (stereo not drawn) | -2.5 | -3.9 | / | -2.1 | 100.2 | /
CCOc1ccc(CC(=O)Nc2sc(Cc3ccccc3)c(C)c2C(N)=O)cc1OCC | -0.2 | 1.0 | -6.0 | 57.8* | 103.0 | 3.7
CCCC1(C2CCCC2)NC(=O)NC1=O (stereo not drawn) | -1.9 | -4.5 | -5.1 | 96.8* | 126.5 | -1.4
CC(=O)Nc1ccc(NC(=O)C(C)OC(=O)/C=C/c2ccc3c(c2)OCO3)cc1 (stereo not drawn) | 0.9 | 1.7 | -6.5 | -14.5 | 100.2 | -1.8
CSc1nnc(CCNS(=O)(=O)c2ccccc2Br)n1C | 1.7 | 0.4 | -2.5 | -1.0 | 106.7 | /
COc1cc(C(=O)OCCCc2cc3ccccc3c(=O)o2)cc(OC)c1OC | 0.3 | -9.4 | -10.6 | -2.6 | 96.7 | /
Oc1ccc(-c2nc(-c3ccc(O)c(O)c3)cs2)cc1 | 11.8 | -19.3 | -8.9 | 64.4* | 103.4 | 16.8
CC(=O)NNc1cc(N2CCOCC2)nc(N2CCOCC2)n1 | -0.1 | -6.2 | + | -5.3 | 105.6 | /
Cc1ccc(NC(=O)c2cc(S(=O)(=O)N(C)C)ccc2N2CCCC2)cc1F | 90.2* | -9.1 | -5.3 | -0.7 | 108.3 | -3.2
SMILES | Glyco luc inh | ATG4B inh | CaV13 ICDI inh | Vif inh | DSG3 Ab inh | NSD2 HMT inh
CCCOc1ccc(-c2nc(C#N)c(N3CCc4ccccc4C3)o2)cc1 | 2.0 | 7.8 | / | 1.9 | 93.0 | -1.2
COc1ccc(C2=NOC(Cn3nc(-c4ccccc4)cc3C(=O)NCc3cccc(Br)c3)C2)cc1 (stereo not drawn) | -1.6 | -5.5 | -5.6 | -2.2 | 105.0 | /
O=C(N/N=C/c1cccnc1)c1cc(-c2ccccc2OCc2ccccc2)n[nH]1 | 40.9* | 3.9 | 8.3 | -3.3 | 107.6 | -2.8
C=CCNc1nc(-c2cccc(OC)c2O)nc2ccccc12 | 5.3 | -9.6 | -3.0 | -24.6 | 91.7* | -0.5
Cc1ccccc1NC(=S)NCc1cccs1 | -1.3 | 2.5 | -5.1 | 13.6 | 104.8 | -1.0
Cc1cc(OCC(=O)Nc2ccccc2N2CCCC2)ccc1C(C)C | -5.9 | 2.1 | -5.4 | -4.3 | 112.2 | 1.7
CC(=O)NC1C(=O)Nc2c(C)cc(C)cc21 (stereo not drawn) | 2.8 | -10.9 | -5.5 | -0.3 | 95.7 | -0.9
CC(=O)c1ccc(C(=O)N2CCC(CO)(Cc3cccc(C(F)(F)F)c3)CC2)cc1 | 1.7 | -0.3 | -6.3 | -12.7 | 103.2 | -0.2
Cc1nc2ccc(S(=O)(=O)Nc3cccc(-c4nc5cccnc5s4)c3)cc2s1 | 0.0 | -3.4 | -5.1 | 6.7 | 95.7 | /
CCN1C(=S)SC(=O)C1=C1C=C(C)N(CCO)C(C)=C1 | -6.1 | -0.4 | -6.5 | + | 100.1 | 4.3
COc1ccc(C2=Nn3c(nnc3-c3ccco3)SC2)cc1 | 25.3* | -5.1 | -3.3 | 4.7 | 101.1 | 3.9
CCc1cc2cc(C)c(C)cc2nc1SCC(=O)Nc1cc(C)on1 | -3.5 | -1.3 | -2.0 | 18.4 | 59.9* | -0.4
Cc1ccc(-n2nc3c(N4CCC(C(=O)NCCc5ccccc5C)CC4)nnc(C)c3c2C)cc1 | -16.7 | 12.1 | / | 53.6* | 111.8 | -4.1
O=C(/C=C/c1c[nH]c2ccccc12)c1cccc2ccccc12 | 29.7* | -1.8 | -8.3 | -3.8 | 80.4 | 0.3
O=C(c1ccc(S(=O)(=O)N2CCOCC2)cc1)N(c1ccccc1)C1C=CS(=O)(=O)C1 (stereo not drawn) | 2.4 | 3.0 | / | -9.2 | 96.1 | 5.1
Cn1c(N2CCC(C(N)=O)CC2)nc2c1c(=O)n(Cc1ccc(Cl)cc1)c(=O)n2C | 1.7 | 2.9 | -7.7 | -9.9 | 99.7 | -1.6
CC(C)=C1SC(N2CCN(c3cccc(C(F)(F)F)c3)CC2)=NC1=O | -0.7 | -1.9 | -3.4 | -10.6 | 41.7* | -0.4
Cc1ccc(NC(=O)CSCC(=O)N2CCN(C(=O)c3ccco3)CC2)cc1 | 0.5 | -29.2 | -7.5 | 3.3 | 102.2 | -0.1
CSCCC(NS(=O)(=O)c1ccc(Cl)cc1)C(=O)N1CCN(c2ccccc2)CC1 (stereo not drawn) | -4.5 | -7.2 | -12.6 | 5.4 | -2.0* | -1.7

Compound activity deposited in PubChem BioAssay by several laboratories.
